Activity calls are given as the source filed them. Unless noted, no rule for the calls is given here.
Experiments:
[1] = compounds binding Alexa647 anti-His antibody – biochemical, small-molecule microarray, 635 nm fluorescence, artefact control for SMM control protein annotation, primary screen (AID 1128); conditions: higher = more signal;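 also: score merges feature fluorescence with signal-to-noise for each printed compound spot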
[2] = tested on: Human papillomavirus type 1a E7 protein (residues 1-88); experiment: HPV1a E7 small-molecule binders, primary screen, biochemical, small-molecule microarray, residues 1-88, 635 nm (AID 1129); conditions: small-molecule microarray binding, fluorescence 635 nm; higher = more signal
[3] = target: Focal adhesion kinase 1 (Homo sapiens) (UniProt Q05397); experiment: PTK2 protein binding on printed compound slides – biochemical, small-molecule microarray, 635/667 nm fluorescence, BSA, DTT, primary screen (AID 1130); conditions: 635 nm fluorescence, higher = more signal;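 also: composite of spot emission at 667 nm and signal to noise over triplicate slides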
[4] = tested on: Fibrinogen (Alexa647-labelled); experiment: Alexa647-fibrinogen binding to printed small molecules – biochemical, small-molecule microarray, 635/667 nm fluorescence, artefact control for SMM control-protein annotation, profiling panel (AID 1131); conditions: fibrinogen-A647 binding fluorescence, higher = more signal;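 also: z-score merges 667 nm fluorescence with per-spot signal-to-noise over triplicate slides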
[5] = target: Follistatin (Homo sapiens) (UniProt P19883); experiment: FST protein binding to printed compounds – biochemical, small-molecule microarray, 635/667 nm fluorescence, primary screen (AID 1132); conditions: 635 nm fluorescence, higher = more signal
[6] = target: Fibroblast growth factor 2 (Homo sapiens) (UniProt P09038); experiment: basic fibroblast growth factor binding to printed compounds – biochemical, small-molecule microarray, 635/667 nm fluorescence, primary screen (AID 1133); conditions: FGF2, fluorescence 635/667, higher = more signal
[7] = JC-1 mitochondrial potential readout, lung cancer cells – cell-based, A549, JC-1 fluorescence, basal, 24 h, 100 nL, profiling panel (AID 1138); conditions: higher = more signal;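 also: A549 lung adenocarcinoma cells under basal conditions with no added stimulus; test concentration not given here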
[8] = tested on: Lefty1; experiment: Lefty1 protein binding to printed compounds – biochemical, small-molecule microarray, 635/667 nm fluorescence, primary screen (AID 1139); conditions: fluorescence 635/667, higher = more signal
[9] = tested on: wheat germ agglutinin (Triticum aestivum), Alexa647-labelled; experiment: Alexa647-WGA lectin binding to printed small molecules – biochemical, small-molecule microarray, 635/667 nm fluorescence, artefact control for SMM control-protein annotation, profiling panel (AID 1140); conditions: WGA-A647 binding, 635 nm fluorescence, higher = more signal;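 also: score merges 667 nm feature emission with signal to noise over triplicate slides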
[10] = target: Luciferin 4-monooxygenase (Photinus pyralis) (UniProt P08659); experiment: inhibition of purified Photinus pyralis luciferase – biochemical, luminescence, purified enzyme, 2006 set, primary screen (AID 1141); conditions: purified firefly luciferase, SteadyGlo luminescence, 30 min; higher = more signal, called active from +8 up or from −8 down;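 also: cell-free assay with purified firefly luciferase at 100 ng per well in PBS; test concentration not given here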
[11] = tested on: Wnt5a (protein binding on small-molecule microarray); experiment: small molecules binding Wnt5a protein – biophysical, small-molecule microarray, 635/667 nm fluorescence, primary screen (AID 1142); conditions: 635 nm fluorescence, higher = more signal;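 also: fluorescence read at 667 nm with signal to noise per printed feature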
[12] = ATP-based viability of Huh7 replicon cells – cell-based, CellTiter-Glo luminescence, basal, 48 h, cytotoxicity control for HCV replication inhibitor project, primary screen (AID 1143); conditions: higher = more signal, called active from +8 up or from −8 down;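 also: Huh7 hepatoma cells carrying a hepatitis C replication reporter with no stimulus; test concentration not given here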
[13] = Pseudomonas biofilm growth suppression – PAO1 strain, BacTiter-Glo luminescence, LB-PBS, primary screen (AID 1144); conditions: P. aeruginosa PAO1 biofilm, 12 h, higher = more signal
[14] = basal CRE-LacZ reporter activity in PC12 – cell-based, unstimulated, primary screen (AID 1145); conditions: no forskolin, luminescence, 4.5 h, higher = more signal, called active from +8 up or from −8 down
[15] = forskolin-driven CRE-LacZ activity in PC12 – cell-based, CRE-LacZ reporter, forskolin-stimulated, primary screen (AID 1146); conditions: luminescence, 4.5 h, higher = more signal, called active from +8 up or from −8 down;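 also: PC12 cells with 6xCRE LacZ reporter stimulated by forskolin 10 µM; beta-galactosidase reporter signal reflecting CREB driven transcription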
[16] = target: Streptavidin (Streptomyces avidinii) (UniProt P22629); experiment: compounds binding control protein streptavidin – biophysical, small-molecule microarray, 635/667 nm fluorescence, artefact control for SMM compound annotation, primary screen (AID 1147); conditions: higher = more signal;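 also: signal reflects streptavidin binding to arrayed compounds as a control protein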
[17] = probe aInhba binding on compound microarray – biochemical, small-molecule microarray, 635/667 nm fluorescence, primary screen (AID 1148); conditions: higher = more signal;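 also: score merges 667nm spot fluorescence with signal-to-noise for antibody binding to printed compounds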
[18] = target: Torsin-1A (Homo sapiens) (UniProt O14656); experiment: TOR1A wild-type binding on microarray – cell lysate, small-molecule microarray, lysate, 635/667 nm, primary screen (AID 1149); conditions: COS7 hTOR1A-WT lysate, 635 nm fluorescence, higher = more signal
[19] = target: Torsin-1A (Homo sapiens) (UniProt O14656); experiment: torsin A mutant lysate binding on microarrays – cell lysate, small-molecule microarray, COS7 lysate, 635/667 nm fluorescence, primary screen (AID 1150); conditions: COS7 hTOR1A mutant lysate, 635 nm fluorescence, higher = more signal;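 also: score pools 667 nm emission and signal to noise measuring lysate protein binding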
[20] = tested on: Sonic hedgehog protein (Shh); experiment: Sonic hedgehog microarray binding compounds – biochemical, small-molecule microarray, 635/667 nm fluorescence, primary screen (AID 1151); conditions: 635 nm fluorescence, higher = more signal;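 also: Shh protein binding to compounds spotted on small-molecule microarray slides; score combines spot fluorescence intensity with signal-to-noise across triplicate slides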

Sequence of Luciferin 4-monooxygenase (Photinus pyralis) (P08659 whole entry, looked up): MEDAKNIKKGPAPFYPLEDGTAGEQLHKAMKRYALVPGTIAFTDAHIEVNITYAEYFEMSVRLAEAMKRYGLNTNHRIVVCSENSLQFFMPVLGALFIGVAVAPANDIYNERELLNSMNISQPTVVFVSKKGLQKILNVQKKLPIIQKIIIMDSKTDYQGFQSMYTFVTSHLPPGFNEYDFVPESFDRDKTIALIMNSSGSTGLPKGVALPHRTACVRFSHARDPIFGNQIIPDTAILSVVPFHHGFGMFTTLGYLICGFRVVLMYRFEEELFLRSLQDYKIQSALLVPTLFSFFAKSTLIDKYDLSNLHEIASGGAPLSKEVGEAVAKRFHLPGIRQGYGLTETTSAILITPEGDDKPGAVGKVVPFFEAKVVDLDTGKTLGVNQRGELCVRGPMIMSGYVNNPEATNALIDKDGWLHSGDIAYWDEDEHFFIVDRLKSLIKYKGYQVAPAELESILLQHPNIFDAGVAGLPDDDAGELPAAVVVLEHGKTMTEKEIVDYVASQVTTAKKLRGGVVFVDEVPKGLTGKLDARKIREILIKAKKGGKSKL
Sequence of Fibroblast growth factor 2 (Homo sapiens) (P09038 whole entry, looked up): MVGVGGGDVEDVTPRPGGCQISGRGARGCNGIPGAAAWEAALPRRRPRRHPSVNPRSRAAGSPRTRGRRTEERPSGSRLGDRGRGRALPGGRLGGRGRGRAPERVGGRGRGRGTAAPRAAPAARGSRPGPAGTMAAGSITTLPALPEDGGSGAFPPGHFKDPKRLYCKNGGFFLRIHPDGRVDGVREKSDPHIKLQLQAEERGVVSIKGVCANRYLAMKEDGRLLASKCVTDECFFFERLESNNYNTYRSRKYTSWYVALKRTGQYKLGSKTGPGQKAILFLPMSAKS
Sequence of Follistatin (Homo sapiens) (P19883 whole entry, looked up): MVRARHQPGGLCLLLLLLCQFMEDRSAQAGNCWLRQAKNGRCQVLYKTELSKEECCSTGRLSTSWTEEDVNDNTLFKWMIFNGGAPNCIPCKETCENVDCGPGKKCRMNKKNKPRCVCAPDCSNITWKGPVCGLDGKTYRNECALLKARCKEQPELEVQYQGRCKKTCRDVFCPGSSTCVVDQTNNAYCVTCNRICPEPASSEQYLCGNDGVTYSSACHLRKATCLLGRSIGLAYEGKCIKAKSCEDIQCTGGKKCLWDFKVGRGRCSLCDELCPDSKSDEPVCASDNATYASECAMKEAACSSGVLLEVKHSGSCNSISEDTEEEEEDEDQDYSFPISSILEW
Sequence of Streptavidin (Streptomyces avidinii) (P22629 whole entry, looked up): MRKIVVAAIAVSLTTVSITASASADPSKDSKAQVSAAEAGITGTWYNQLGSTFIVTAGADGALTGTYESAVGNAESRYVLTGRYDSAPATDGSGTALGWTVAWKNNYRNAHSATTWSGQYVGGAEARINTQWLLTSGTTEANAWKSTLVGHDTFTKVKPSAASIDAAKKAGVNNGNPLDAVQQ
Sequence of Torsin-1A (Homo sapiens) (O14656 whole entry, looked up): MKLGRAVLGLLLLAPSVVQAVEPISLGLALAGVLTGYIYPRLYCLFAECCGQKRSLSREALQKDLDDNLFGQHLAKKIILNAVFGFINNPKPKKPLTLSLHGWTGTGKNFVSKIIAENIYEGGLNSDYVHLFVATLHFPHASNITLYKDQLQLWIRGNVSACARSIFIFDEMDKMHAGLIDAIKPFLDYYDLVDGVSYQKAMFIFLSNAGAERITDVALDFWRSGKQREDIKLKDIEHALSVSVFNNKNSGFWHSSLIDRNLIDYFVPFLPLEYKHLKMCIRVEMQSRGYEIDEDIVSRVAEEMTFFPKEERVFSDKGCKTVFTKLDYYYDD
Sequence of Focal adhesion kinase 1 (Homo sapiens) (Q05397 whole entry, looked up): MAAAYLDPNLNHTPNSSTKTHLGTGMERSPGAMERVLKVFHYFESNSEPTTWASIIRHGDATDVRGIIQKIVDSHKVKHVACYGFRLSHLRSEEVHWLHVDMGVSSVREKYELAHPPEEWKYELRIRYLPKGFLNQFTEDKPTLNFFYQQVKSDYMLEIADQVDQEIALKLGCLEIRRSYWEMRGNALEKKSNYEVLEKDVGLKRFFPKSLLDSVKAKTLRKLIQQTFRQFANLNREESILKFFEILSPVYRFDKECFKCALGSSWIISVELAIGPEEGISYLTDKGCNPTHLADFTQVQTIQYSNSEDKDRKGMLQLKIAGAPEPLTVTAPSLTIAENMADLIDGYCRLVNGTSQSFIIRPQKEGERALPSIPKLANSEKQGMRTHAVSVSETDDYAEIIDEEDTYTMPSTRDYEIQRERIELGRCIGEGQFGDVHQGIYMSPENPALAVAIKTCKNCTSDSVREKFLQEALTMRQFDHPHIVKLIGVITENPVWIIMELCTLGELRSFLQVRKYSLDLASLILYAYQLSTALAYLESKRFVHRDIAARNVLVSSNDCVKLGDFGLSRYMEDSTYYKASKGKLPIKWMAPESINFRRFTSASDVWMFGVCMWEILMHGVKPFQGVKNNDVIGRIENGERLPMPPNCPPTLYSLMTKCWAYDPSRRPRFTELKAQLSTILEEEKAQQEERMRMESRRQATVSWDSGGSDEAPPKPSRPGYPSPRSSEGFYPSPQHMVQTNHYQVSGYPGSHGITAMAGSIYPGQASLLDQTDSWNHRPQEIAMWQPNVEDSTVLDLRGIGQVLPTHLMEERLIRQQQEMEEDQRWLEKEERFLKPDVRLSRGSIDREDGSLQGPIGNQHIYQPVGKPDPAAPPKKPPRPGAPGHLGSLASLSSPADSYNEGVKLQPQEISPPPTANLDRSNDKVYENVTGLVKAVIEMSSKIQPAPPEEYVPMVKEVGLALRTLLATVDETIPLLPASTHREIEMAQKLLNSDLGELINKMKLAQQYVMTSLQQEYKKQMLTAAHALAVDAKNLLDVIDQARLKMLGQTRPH

SMILES | composite z-score [1] | composite z-score [2] | composite z-score [3] | composite z-score [4] | composite z-score [5] | composite z-score [6] | z-score [7] | composite z-score [8] | composite z-score [9] | z-score [10] | composite z-score [11] | z-score [12] | z-score [13] | z-score [14] | z-score [15] | composite z-score [16] | composite z-score [17] | composite z-score [18] | composite z-score [19] | composite z-score [20]
CCCNC(=O)[C@@]1(c2ccc([N+](=O)[O-])cc2)CC(=O)N(CC23CC4CC(CC(C4)C2)C3)[C@@H]1c1ccc(CO)cc1I | 1.02 | 1.08 | 1.19 | -0.0329 | 0.541 | 0.753 | 1.04 | -0.462 | 0.519 | -0.1 (inactive) | 0.572 | -5.46 (inactive) | 0.468 (inactive) | 0.234 (inactive) | 0.299 (inactive) | 0.131 | 0.834 | 0.253 | 0.55 | 0.825
C=C(C)[C@@H]1CC=C(C(O)C2C=CC3C(=O)N(Cc4ccccc4)C(=O)C3N2n2cnnc2)CC1 (stereo not given in full) | -0.087 | -0.124 | 0.0147 | 0.818 | 0.507 | -0.759 | -1.11 | 0.551 | 1.19 | 1.67 (inactive) | -0.0115 | -4.22 (inactive) | -1.38 (inactive) | 0.22 (inactive) | -0.0578 (inactive) | 0.258 | 0.0314 | 0.0146 | -0.388 | -0.408
CN(C)CCCC[C@@H]1NC(=O)[C@@H]2C[C@H](C(=O)NCc3ccc(F)cc3)[C@H](c3cccc(OCCO)c3)N2C1=O | 0.654 | 0.68 | 0.0978 | 0.909 | 1.41 | 1.96 | 0.591 | 1.11 | -0.0486 | -0.579 (inactive) | 0.584 | -0.267 (inactive) | -0.824 (inactive) | 0.423 (inactive) | -1.18 (inactive) | -0.0899 | 0.374 | 1.27 | 1.12 | 2.06
O=C1O[C@@H](c2ccccc2)[C@@H](c2ccccc2)N2[C@@H](c3ccc(O)cc3)[C@]3(C(=O)Nc4ccc(C#CCCO)cc43)[C@@H](C(=O)O)[C@H]12 | 2.29 | 0.18 | 0.894 | 0.925 | 1.2 | -0.196 | 0.889 | -0.22 | 1.34 | -1.18 (inactive) | 0.13 | 0.457 (inactive) | -0.682 (inactive) | 0.0921 (inactive) | -0.31 (inactive) | 1.47 | 1.47 | 0.0458 | -0.0978 | -0.3
CC(=O)NCCCC[C@@H]1NC(=O)[C@@H]2C[C@H](C(=O)NCc3ccc(F)cc3)[C@H](c3ccc(O)cc3)N2C1=O | 2.04 | 0.582 | 0.244 | 0.754 | 1.33 | 1.22 | 0.329 | 0.889 | 0.182 | -0.333 (inactive) | 0.0547 | -0.395 (inactive) | 0.587 (inactive) | 0.431 (inactive) | 0.158 (inactive) | 0.0542 | -0.176 | 0.821 | 0.524 | 1.56
CC(C)NC(=O)[C@@]1(c2ccc([N+](=O)[O-])cc2)CC(=O)N(C(C)C)[C@@H]1c1ccc(CO)cc1 | 0.0052 | -0.0933 | -1.05 | -0.961 | -0.849 | -1.23 | 1.3 | -0.554 | 0.516 | -0.979 (inactive) | -0.666 | -3.49 (inactive) | -0.707 (inactive) | 0.522 (inactive) | -0.205 (inactive) | -1.26 | -0.203 | 0.592 | 1.28 | -0.502
C=C(COC)/C(=C/C[C@H](OC(C)=O)c1ccccc1OCCO)c1cnc2ccccc2c1 | 1.91 | 0.977 | 0.528 | 0.325 | 1.29 | 0.394 | 0.0177 | 0.814 | 0.666 | 0.0631 (inactive) | 0.704 | -0.0339 (inactive) | -0.543 (inactive) | 0.131 (inactive) | 0.128 (inactive) | 0.351 | 0.0183 | 0.0548 | 0.794 | 1.65
COCCCNC(=O)[C@@]1(Cc2ccccc2I)c2ccccc2C(=O)N(Cc2ccccc2)[C@H]1c1ccc(CO)cc1 | 0.536 | -0.726 | -0.548 | -1.03 | -1.6 | -1.21 | 1.28 | -1.94 | -1.27 | -0.751 (inactive) | -0.433 | -2.44 (inactive) | 0.202 (inactive) | 0.145 (inactive) | -1.06 (inactive) | -1.38 | -0.176 | -0.79 | -0.332 | -0.892
[N-]=[N+]=Nc1ccccc1[C@@H]1OC(c2ccc(OCCCO)cc2)=N[C@]1(CCS(=O)(=O)c1ccccc1)C(=O)N1CCCCC1 | 2.13 | 1.23 | 0.539 | 0.998 | 1.29 | 0.234 | -0.0343 | -0.0697 | 1.42 | -9.85 (active) | 0.626 | -2.42 (inactive) | 0.0668 (inactive) | 1.43 (inactive) | -0.642 (inactive) | 1.45 | 0.453 | 1.09 | 0.736 | -0.394
CC(c1ccccc1)C(O)C1C=CC2C(=O)N(c3ccccc3)C(=O)C2N1Nc1ccccc1F (stereo not given) | 1.35 | 1.2 | 0.583 | 0.994 | 0.473 | -0.645 | -0.673 | 0.226 | 0.439 | 1.94 (inactive) | 0.0426 | -2.63 (inactive) | -1.29 (inactive) | 0.173 (inactive) | 0.406 (inactive) | 0.527 | -0.125 | -0.468 | 0.0393 | -0.0558
C=C(COC)C(=O)CC[C@H](OC(=O)c1cccnc1)c1ccccc1OCCO | 1.12 | 1.16 | -0.0493 | 0.756 | 1.36 | 1.56 | -0.0406 | 1.47 | 0.18 | -2.36 (inactive) | 0.112 | -2.22 (inactive) | -0.201 (inactive) | 5.43 (inactive) | 9.65 (active) | 0.279 | 0.0705 | 0.519 | 0.698 | 1.63
